In PubChem BioAssay (NCATS) one finds Z-AUC and Potency data, which are given here for 24 compounds.

Assay [1] is described as follows: qHTS drug screen for cell cycle checkpoint inhibitors in PARPi-resistant BRCA-mutant ovarian cancer cell lines. (AID 1963452). The note with it: PEO1/OlaR viability, CellTiter-Glo luminescence, 96 h; for Z-AUC: stronger effect = lower value. The essentials:
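PEO1, PEO4 and PEO1/OlaR ovarian cancer cells, 600 per well, exposed 96 h at 37C to a dilution series. Viability read by CellTiter-Glo luminescence, normalized to DMSO and empty wells; activity summarized as Z-AUC.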

Assay [2] can be described thus: qHTS profiling for inhibitors of Plasmodium falciparum proliferation (AID 504749; active means well fitted inhibition curve with a large enough effect; further: nearly all actives have a fitted effect of over 60% in size). The note with it: P. falciparum in erythrocytes, SYBR Green DNA, 72 h. From the text:
(§1) NIH National Institute of Allergy and Infectious Diseases [NIAID] NIH Chemical Genomics Center [NCGC] MLPCN Grant: None Assay Provider: Xinzhuan Su, NIAID NCGC Assay Overview: Plasmodium falciparum is a virulent malarial parasite that kills 1-2 million people worldwide each year. Transmitted by mosquitoes, the sporozoite form of the parasite enters the blood stream to infect hepatocytes, where they become merozoites that infect red blood cells (erythrocytes). Within erythrocytes, merozoites begin a […] cycle of growth and division, after which the parasite is released to infect new red blood cells. Gametocytes, which form within erythrocytes as well, circulate in the bloodstream and are ingested by the mosquito, thereby completing the life cycle. To profile malarial isolates for differential chemical responses and to identify inhibitors of malarial growth, an assay that measures P. falciparum growth and replication within erythrocytes was employed. This assay uses a DNA binding fluorescent dye (SYBR Green) to detect parasite DNA following cell lysis. Because mature erythrocytes lack DNA, only Plasmodium-derived DNA is detected.
(§2) NCGC Assay Protocol Summary: The SYBR Green viability assay was adapted from a method described previously (Plouffe et al., 2008). For screening 3 ul culture medium was dispensed into 1536 well black clear bottom plates (Aurora Biotechnologies) using a Multidrop Combi (Thermo Fisher Scientific Inc.), 23 nL compounds in DMSO were added by a pin tool (Kalypsys), and 5 ul of erythrocytes infected with P. falciparum (0.3% parasitemia, 2.5% hematocrit final concentration) were added. The plates were incubated at 37 C in a humidified incubator in 5% CO2 for 72 h, and 2 ul lysis buffer (20 mM Tris HCl, 10 mM EDTA, 0.16% saponin, 1.6% triton X, 10X SYBR Green I supplied as 10,000X […] by Invitrogen) was added to each well. The plates were mixed for 25 sec with gentle shaking and incubated overnight at room temperature in the dark. The following morning, fluorescence intensity at 485(14) nm excitation and 535(25) nm emission wavelengths was measured on an EnVision (Perkin Elmer) plate reader. Plate reads were normalized relative to the control inhibitor (0.29 uM artemisinin) and vehicle (DMSO) wells present on each plate and then corrected by an algorithm using vehicle-only control plates at the beginning and end of the compound plate stack.

Assay [3] has as its system 3D7. The description is as above. Conditions: P. falciparum in erythrocytes, SYBR Green DNA, 72 h.
Source text: as §1, §2

Assay [4] has as its system 7G8. Described as above. The note with it: P. falciparum in erythrocytes, SYBR Green DNA, 72 h.
Source text: as §1, §2

Assay [5] deals with AA1029. The assay is described as above. Conditions: P. falciparum in erythrocytes, SYBR Green DNA, 72 h.
Source text: as §1, §2

The test system of assay [6] is AS120. Described as above. Conditions: P. falciparum in erythrocytes, SYBR Green DNA, 72 h.
Source text: as §1, §2

In assay [7] the test system is ATS189. Described as above. Conditions: P. falciparum in erythrocytes, SYBR Green DNA, 72 h.
Source text: as §1, §2

The test system of assay [8] is ATS95. The description is as above. Conditions: P. falciparum in erythrocytes, SYBR Green DNA, 72 h.
Source text: as §1, §2

For assay [9], the system named is C2A. The description is as above. The note with it: P. falciparum in erythrocytes, SYBR Green DNA, 72 h.
Source text: as §1, §2

In assay [10] the test system is CP185. Described as above. The note with it: P. falciparum in erythrocytes, SYBR Green DNA, 72 h.
Source text: as §1, §2

Where [11] appears, read: measured here: PEO1 parental Z-AUC.

Several values for one entry are separate records, joined by “and”; a condition that tells them apart may be missing. Equal values may be shown once. Records with an inconclusive call do not appear. Activity calls are given as the source filed them. Unless noted, the call rests on the fitted dose curve.
Potency means the concentration at half of the fitted maximal effect.

Consider `CCN1CCN(Cc2ccc(NC(=O)c3ccc(C)c(NC(=O)c4cncc(-c5cccs5)c4)c3)cc2C(F)(F)F)CC1`, for which the Z-AUC in [1] was -1.84 (inactive); in [1] (setting [11]), -1.46; in assay [1] (measured here: PEO4 Z-AUC), -0.887.

With `COc1cccc(Nc2ncnn3ccc(CN4CC[C@@H](N)[C@H](O)C4)c23)c1`, in [1], the Potency is 2190 nM (active). Moreover, the Z-AUC in assay [1] (setting [11]) is -1.46; in assay [1] (measured here: PEO4 Z-AUC), -1.16.

Take `CCOc1cc2ncc(C#N)c(Nc3ccc(F)c(Cl)c3)c2cc1NC(=O)/C=C/CN(C)C`: the Z-AUC in assay [1] is -0.44 (inactive); in [1] (setting [11]), -0.362; in assay [1] (measured here: PEO4 Z-AUC) it was -0.838.

In the case of `COc1cc2ncnc(Nc3cccc(Cl)c3F)c2cc1OC(=O)N1CCN(C)C[C@H]1C`, the Z-AUC is -0.739 (inactive) in assay [1], -1.08 in assay [1] (setting [11]) and -1.14 in [1] (measured here: PEO4 Z-AUC).

As to `CCN1CCN(Cc2ccc(NC(=O)Nc3ccc(Oc4cc(NC)ncn4)cc3)cc2C(F)(F)F)CC1`, the Potency in assay [1] was 4900 nM (active). Moreover, the figures for the Z-AUC in assay [1] (setting [11]) and in assay [1] (measured here: PEO4 Z-AUC) were -1.75 and -1.71, respectively.

For `CCn1c(=O)c(-c2ccn[nH]2)cc2c(C)nc(N)nc21`, the Z-AUC is -0.643 (inactive) in assay [1], -0.106 in assay [1] (setting [11]) and -0.63 in [1] (measured here: PEO4 Z-AUC).

Consider `CN1CCN(c2ccc(C(=O)Nc3n[nH]c4ccc(Cc5cc(F)cc(F)c5)cc34)c(NC3CCOCC3)c2)CC1`, for which the Z-AUC in [1] was -0.903 (inactive); in [1] (setting [11]), -1.2; in assay [1] (measured here: PEO4 Z-AUC), -1.38.

As to `CCOc1cc(C(=O)N2CCC(N3CCN(C)CC3)CC2)ccc1Nc1ncc2c(n1)N(C1CCCC1)c1ccccc1C(=O)N2C`, the Z-AUC in assay [1] was -1.32 (inactive); in assay [1] (setting [11]) it was 0.31; in assay [1] (measured here: PEO4 Z-AUC), -0.487.

Regarding `CC(C)c1cc(CNc2nc(Nc3cc(C4CC4)[nH]n3)cc(N3CCN(C)CC3)n2)on1`, the Potency in assay [1] is 549 nM (active). For the same compound, the Z-AUC in assay [1] (setting [11]) is -1.91; in assay [1] (measured here: PEO4 Z-AUC), -2.1.

For `COCCN1CCN(Cc2ccc(-c3n[nH]c4c3C(=O)c3c(NC(=O)NN5CCOCC5)cccc3-4)cc2)CC1`, the figures for the Z-AUC in assay [1], in [1] (setting [11]) and in assay [1] (measured here: PEO4 Z-AUC) were 0.43 (inactive), 0.701 and 0.00286, respectively.

`CCCCNc1ncc2c(-c3ccc(F)cc3)nn(CC3CCC(N)CC3)c2n1` (centres undefined): the Z-AUC in [1] is -1.02 (inactive); in [1] (setting [11]), -0.901; in assay [1] (measured here: PEO4 Z-AUC) it was -1.35.

In the case of `Cc1ccc(NC(=O)Nc2cc(C(F)(F)F)ccc2F)cc1Nc1ccc2c(c1)NC(=O)/C2=C\c1ccc[nH]1`, the Z-AUC in [1] is 0.377 (inactive); in [1] (setting [11]), 0.106; in assay [1] (measured here: PEO4 Z-AUC), 0.2.

With `Cc1cc(C)c(CNC(=O)c2cc(-c3ccc(CN4CCOCC4)cc3)cc3c2cnn3C2CCCC2)c(=O)[nH]1`, the values for the Z-AUC in [1], in [1] (setting [11]) and in [1] (measured here: PEO4 Z-AUC) were 0.564 (inactive), -0.591 and 0.1, respectively.

For the compound `CC(C)(C)C(=O)CN1C(=O)[C@H](NC(=O)Nc2cccc(C(=O)O)c2)CN(C2CCCCC2)c2ccccc21`, the Z-AUC in [1] is 1.75 (inactive); in assay [1] (setting [11]), 1.32; in [1] (measured here: PEO4 Z-AUC), 1.22.

Take `C[C@H]1[C@H](O)O[C@@H]2O[C@@]3(C)CC[C@H]4[C@H](C)CC[C@@H]1[C@@]24OO3`: the values for the Z-AUC in assay [1], in assay [1] (setting [11]) and in assay [1] (measured here: PEO4 Z-AUC) were 1.05 (inactive), 0.808 and 1.02, respectively.

In the case of `C[C@H]1Oc2cc(cnc2N)-c2c(nn(C)c2C#N)CN(C)C(=O)c2ccc(F)cc21`, the Z-AUC in assay [1] is 0.784 (inactive) and 2.21 (inactive); in assay [1] (setting [11]), -0.00425 and 0.761; in assay [1] (measured here: PEO4 Z-AUC), -0.356 and 0.596.

As for `O=C(NCc1cccc(O)c1)Nc1nc(-c2ccncc2)cs1`, the figures for the Z-AUC in assay [1], in assay [1] (setting [11]) and in assay [1] (measured here: PEO4 Z-AUC) were -0.136 (inactive), 0.195 and -0.295, respectively.

For `CC(C)[C@@H](CS(=O)(=O)C(C)C)N1C(=O)[C@@](C)(CC(=O)O)C[C@H](c2cccc(Cl)c2)[C@H]1c1ccc(Cl)cc1`, the Z-AUC in assay [1] is 1.18 (inactive); in assay [1] (setting [11]) it was 1.37; in [1] (measured here: PEO4 Z-AUC) it was 1.87.

Consider `Cc1c(F)cc(C(=O)NC2CC2)cc1-c1c(F)cn2c(C(C)(C)C)nnc2c1F`, for which the results for the Z-AUC in assay [1], in assay [1] (setting [11]) and in assay [1] (measured here: PEO4 Z-AUC) were 0.645 (inactive), 0.963 and 1.81, respectively.

Consider `O=C(O)c1ccc(CN2CCC(CN[C@@H]3C[C@H]3c3ccccc3)CC2)cc1`, for which the Z-AUC in [1] was -0.0301 (inactive); in [1] (setting [11]), 1.03; in assay [1] (measured here: PEO4 Z-AUC), 0.899.

Turning to `CS(=O)(=O)c1ccc(-c2nnc(/C=C/c3nnc(-c4ccc(C#N)cc4)o3)n2-c2ccccc2Cl)nc1`, the Z-AUC in [1] is -0.316 (inactive); in assay [1] (setting [11]), 0.177; in assay [1] (measured here: PEO4 Z-AUC) it was -0.0878.

In the case of `CC(=O)O[C@H]1C(=O)[C@@]2(C)[C@H]([C@H](OC(=O)c3ccccc3)[C@]3(O)C[C@H](OC(=O)[C@H](O)[C@@H](NC(=O)c4ccccc4)c4ccccc4)C(C)=C1C3(C)C)[C@]1(OC(C)=O)CO[C@@H]1C[C@@H]2O`, the Potency was 355 nM (active) in assay [2] (parasite line A); 251 nM (active) in [2] (parasite line B); 282 nM (active) in assay [3]; 398 nM (active) in assay [4]; 562 nM (active) in assay [5]; 398 nM (active) in assay [6]. In addition, the Potency in [7] is 631 nM (active); in [8], 631 nM (active); in assay [9], 355 nM (active); in assay [10] it was 199 nM (active).

Take `Cc1ccc(-c2ccc3ncc4c(c3n2)n(C2CCN(C(=O)[C@H](C)O)CC2)c(=O)n4C)cn1`: the Z-AUC is -1.81 (inactive) in assay [1], -2.34 in assay [1] (setting [11]) and -2.23 in assay [1] (measured here: PEO4 Z-AUC).

For the compound `CC[C@H](NC(=O)[C@H](CS(=O)(=O)CC1CC1)N[C@@H](c1ccc(F)cc1)C(F)(F)F)C(=O)C(=O)NC1CC1`, the results for the Z-AUC in assay [1], in assay [1] (setting [11]) and in assay [1] (measured here: PEO4 Z-AUC) were 0.263 (inactive), 1.63 and 1.51, respectively.
